Among the data in ChEMBL document CHEMBL3433997, “St. Jude Leishmania screening dataset” (2016) are inhibition values, retold here.

Holding throughout (format): functional
Assay [1] addresses Solute carrier family 2, facilitated glucose transporter member 1 (Homo sapiens) (UniProt P11166). The assay is described as follows: ST_JUDE_LEISH: Cytotoxicity at 2uM final concentration against transgenic Leishmania Mexicana promastigotes LmGLUT1 that are glucose transport deficient and complemented with the human glucose transporter GLUT1. Activity is measured by DNA content using SYBR green in vitro.

The target of assay [2] is Hexose transporter 1 (Plasmodium falciparum) (UniProt O97467). Description: ST_JUDE_LEISH: Cytotoxicity at 2uM final concentration against transgenic Leishmania Mexicana promastigotes LmPfHT that are glucose transport deficient and complemented with the Plasmodium falciparum hexose transporter. Activity is measured by DNA content using SYBR green in vitro.
For assay [3], the target named is Glucose transporter (Leishmania mexicana) (UniProt O61059). The assay is described as follows: ST_JUDE_LEISH: Cytotoxicity at 2uM final concentration against transgenic Leishmania Mexicana promastigotes LmGT2 that are glucose transport deficient and complemented with the L. Mexicana glucose transporter 2. Activity is measured by DNA content using SYBR green in vitro.

Sequence of Solute carrier family 2, facilitated glucose transporter member 1 (Homo sapiens) (P11166 whole entry): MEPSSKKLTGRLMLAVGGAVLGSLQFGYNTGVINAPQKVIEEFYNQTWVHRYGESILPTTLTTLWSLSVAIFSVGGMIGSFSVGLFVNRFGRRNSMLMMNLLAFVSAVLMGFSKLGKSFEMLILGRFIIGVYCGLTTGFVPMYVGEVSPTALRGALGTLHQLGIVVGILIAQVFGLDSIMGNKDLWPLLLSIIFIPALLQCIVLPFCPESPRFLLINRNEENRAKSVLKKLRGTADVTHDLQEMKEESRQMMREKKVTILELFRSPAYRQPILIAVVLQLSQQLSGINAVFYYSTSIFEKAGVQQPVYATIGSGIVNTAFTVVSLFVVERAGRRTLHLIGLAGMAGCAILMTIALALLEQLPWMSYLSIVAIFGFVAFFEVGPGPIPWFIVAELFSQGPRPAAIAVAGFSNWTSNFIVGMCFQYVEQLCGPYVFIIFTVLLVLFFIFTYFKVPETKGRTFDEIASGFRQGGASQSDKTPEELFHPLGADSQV

Usually inhibition stands for the relative decrease from the control value, in per cent. With `Oc1cc(Nc2ccnc3cc(-c4cccc(CN5CCCCC5)c4)ccc23)c(F)cc1Cl`, the inhibition came to 3.41% in assay [1], 2.51% in assay [2] and 2.54% in assay [3].

Regarding `CC(C)Oc1ccccc1-c1csc(C(=O)NCC2CCN(Cc3ccc(C(C)(C)C)cc3)C2)c1` (stereo not drawn), the inhibition in assay [1] is 0.7%; in assay [2], 1.62%; in assay [3] it was -2.96%.

Consider `CCc1cc2c3c(N)nc(N)nc3ccc2n1CC`, for which the inhibition in assay [1] turned out to be 40.4%; in assay [2], 58%; in assay [3], 39.4%.

Turning to `CCCC1N=C(N)N=C(N)N1c1ccc(OC)cc1` (stereo not drawn), the results for the inhibition in assay [1], in assay [2] and in assay [3] were 1.53%, -0.34% and 1.56%, respectively.

Take `Cc1cc(NC(=O)Nc2ccc(C#N)cc2)c2ccccc2n1`: the inhibition in assay [1] was found to be 1.79%; in assay [2] it was 4.35%; in assay [3] it was 0.95%.

For the compound `COc1cc2nc(NCCCOC(C)C)n3nc(-c4ccccc4)nc3c2cc1OC`, the inhibition in assay [1] stood at 11.4%; in assay [2] it was 10.4%; in assay [3] it was 7.73%.

In the case of `Cc1nc(N)nc(N)c1-c1ccc(Br)c(Br)c1`, the inhibition in assay [1] was found to be 4.47%; in assay [2], 4.38%; in assay [3], 3.4%.

On to `Cc1ccc([N+](=O)[O-])cc1NC(=O)N(CC(O)c1ccccc1)C1CCCCC1` (stereo not drawn), for which the results for the inhibition in assay [1], in assay [2] and in assay [3] were 1.93%, 2.61% and 2.38%, respectively.

As for `COc1cc(C(=O)NC2CCN(Cc3ccccc3)CC2)ccc1-c1cc2cc(Cl)c(Cl)cc2[nH]1`, the inhibition in assay [1] stood at 3.35%; in assay [2], 4.32%; in assay [3] it was 2%.

For `Cc1cc(CN2CC[C@H](NC(=O)c3ccc(Cl)c(Cl)c3)C2)ccc1OCCCN(C)C`, the inhibition was -2.61% in assay [1], -3.17% in assay [2] and -2.57% in assay [3].

In the case of `CN1CCCN(Cc2ccc(-c3cccc(NC(=O)c4ccc(F)cc4)c3)cc2)CC1`, the inhibition came out at 19.9% in assay [1], 13.8% in assay [2] and 12.4% in assay [3].

`CCNc1cc(C(=O)N[C@@H](Cc2ccccc2)[C@H](O)CNC2(CC(C)C)CC2)cc(N2CCCCS2(=O)=O)c1`: the inhibition in assay [1] was -1.54%; in assay [2], 4.02%; in assay [3], -0.34%.

As to `O=c1ccc(CNc2nc(NCCc3ccccc3)nc3cc(Cl)ccc23)c[nH]1`, the figures for the inhibition in assay [1], in assay [2] and in assay [3] were 1.81%, 0.69% and 1.95%, respectively.

With `CCCN(Cc1nnc(-c2ccco2)o1)C(=O)C1CCCN(C(=O)c2ccc(Cl)cc2)C1` (stereo not drawn), the inhibition in assay [1] was 1.85%; in assay [2], 0.73%; in assay [3], -0.96%.

Take `CCC[C@@H]([C@@H](CC1CCCCC1)C(=O)N[C@H](C(=O)Nc1nccs1)C(C)(C)SC)N(O)C=O`: the inhibition is 9.33% in assay [1], 8.98% in assay [2] and 8.5% in assay [3].

In the case of `CN1CCC(N2CCN(Cc3cccc(-c4ccc(-c5nc6cc(F)ccc6[nH]5)cc4)c3)CC2)CC1`, the inhibition turned out to be 2.43% in assay [1], 3.05% in assay [2] and 2.66% in assay [3].

Turning to `O=C(NC1CCCCCC1)[C@@H]1CCCN1C(=O)c1ccc(O)c(-c2ccc(Cl)c(Cl)c2)c1`, the inhibition in assay [1] is 0.09%; in assay [2], 2.12%; in assay [3] it was -1.06%.

In the case of `CN1CCN(c2ccc(CNc3ccc4ncc(-c5cccc(OC(F)(F)F)c5)n4n3)cc2)CC1`, the inhibition in assay [1] is -2.82%; in assay [2], -3.7%; in assay [3] it was -2.5%.

On to `CN1CCN(CCNc2c3ccccc3nc3c2ccc2ccccc23)CC1`, for which the inhibition was found to be 84.6% in assay [1], 88% in assay [2] and 81.5% in assay [3].

Turning to `CN(CCCNC(=S)NC12CC3CC(CC(C3)C1)C2)CCCNc1ccnc2cc(Cl)ccc12`, the values for the inhibition in assay [1], in assay [2] and in assay [3] were -1.07%, 0.09% and 1.25%, respectively.

With `CCCCCCC(C)c1cc(OCCN(CC)CC)c2c(c1)OC(C)(C)C=C2c1ccncc1` (stereo not drawn), the results for the inhibition in assay [1], in assay [2] and in assay [3] were -0.93%, 0.33% and -1.02%, respectively.

As for `O=C(Nc1ccc(-c2cccc(-c3nc4cc(C(F)(F)F)ccc4[nH]3)c2)cc1)Nc1ccc(F)c(F)c1F`, the results for the inhibition in assay [1], in assay [2] and in assay [3] were 0.81%, 0.04% and -1.97%, respectively.

Regarding `Cc1cccc2nc(-c3ccc(-c4ccc(CNC(C)C)cc4)cc3)[nH]c12`, the inhibition in assay [1] turned out to be 21.6%; in assay [2], 25.1%; in assay [3], 15.7%.

`COc1ccc(Nc2nc(NC3CCCC3)cc(-c3ccc(OC)cc3)n2)cc1`: the inhibition was -0.76% in assay [1], 0.56% in assay [2] and -0.75% in assay [3].

With `CCNc1cc(C(=O)N[C@@H](Cc2ccccc2)[C@H](O)CN[C@H](C)c2ccccc2)cc(N2CCCC2=O)c1`, the results for the inhibition in assay [1], in assay [2] and in assay [3] were 4.44%, 3.88% and -0.89%, respectively.

On to `Cc1nn(-c2ccccc2)nc1C(=O)N(Cc1ccc(-c2ccc(CNCCc3ccc(S(C)(=O)=O)cc3)cn2)cc1)C1CC1`, for which the inhibition came to 3.23% in assay [1], 3.85% in assay [2] and 2.91% in assay [3].

In the case of `Nc1cc(-c2ccc(Br)cc2O)nc2ccccc12`, the inhibition in assay [1] came to 1.51%; in assay [2], 0.65%; in assay [3] it was 2.06%.

`Cn1cnnc1Sc1ccc(CN2CCOc3ccc(C4=CCCCC4)cc3C2)o1`: the figures for the inhibition in assay [1], in assay [2] and in assay [3] were 0.65%, 1.97% and 1%, respectively.

Take `O=C(NCc1cccs1)[C@H](Cc1ccccc1)Nc1ccnc(NCCc2ccccc2)n1`: the inhibition is -0.12% in assay [1], -1.06% in assay [2] and -0.38% in assay [3].

As to `Cc1cc(C)cc(N2C(N)=NC(N)=NC2(C)C)c1`, the inhibition in assay [1] turned out to be 7.13%; in assay [2], 5.93%; in assay [3] it was 5.97%.

Consider `OC(CNCc1ccccc1OCc1ccccc1)c1cc(C(F)(F)F)cc(C(F)(F)F)c1` (stereo not drawn), for which the inhibition in assay [1] came to 8.75%; in assay [2] it was 10.9%; in assay [3], 4.23%.

For the compound `Cc1ccc2[nH]c3c(NCCCN(C)C)ncnc3c2c1`, the inhibition in assay [1] is -1.63%; in assay [2], -0.22%; in assay [3], -0.28%.

Regarding `O=C(/C=C/c1ccc(Cl)c(Cl)c1)NCCCCCN1CCC(NC(=O)Nc2cc(Cl)cc(Cl)c2)CC1`, the inhibition turned out to be 8.59% in assay [1], 9.64% in assay [2] and 9.93% in assay [3].

Regarding `CN(C)c1ccc(-c2ccc(C(=O)NC3CCN(Cc4ccccc4)CC3)s2)cc1`, the inhibition was determined as 1.65% in assay [1], 0.56% in assay [2] and 1.83% in assay [3].

For the compound `CC(C)N1CCN(C(CN2CCN(CCCOc3cccc4ccccc34)CC2)c2ccc(F)cc2)CC1` (stereo not drawn), the inhibition is -1.68% in assay [1], 0.92% in assay [2] and 4.19% in assay [3].

Take `Cc1onc(-c2c(F)cccc2Cl)c1C(=O)Nc1ccccc1I`: the inhibition was 2.35% in assay [1], 2.24% in assay [2] and 2.12% in assay [3].
